B2AR arrestin ag = beta-arrestin recruitment by human beta2-adrenergic receptor ligands; P07550; HTLA Tango cells, beta-arrestin recruitment, luciferase luminescence, 18 h; Potency, µM (series often up to 46.1 µM), most hits filed as activators; 44,000 tested, under 10 active; AID 1347077;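 further: potency means the concentration at half of the fitted maximal effect; 0% = DMSO and full agonism = EC100 isoproterenol or metaproterenol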
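Tango cells expressing recombinant beta2-AR and beta-arrestin were treated with compounds (up to 46 microM titration) in DMEM with 1% FBS for 18 hr at 37 degrees C. Beta-arrestin recruitment drove tTA-dependent luciferase, read by luminescence; curves were fitted and classed.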
GALK inh = inhibits human galactokinase | P51570 | recombinant GALK, Kinase-Glo ATP luminescence, 1 h | Potency, µM (highest dose often 57.5 µM), for inactives: at the highest dose activity, negative = inhibition, most hits filed as inhibitors | 44,000 tested, under 10 active | AID 1347072;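 further: plate controls were full GALK reaction for no effect and reaction lacking GALK for full effect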
Target sequence (P51570 whole entry, looked up): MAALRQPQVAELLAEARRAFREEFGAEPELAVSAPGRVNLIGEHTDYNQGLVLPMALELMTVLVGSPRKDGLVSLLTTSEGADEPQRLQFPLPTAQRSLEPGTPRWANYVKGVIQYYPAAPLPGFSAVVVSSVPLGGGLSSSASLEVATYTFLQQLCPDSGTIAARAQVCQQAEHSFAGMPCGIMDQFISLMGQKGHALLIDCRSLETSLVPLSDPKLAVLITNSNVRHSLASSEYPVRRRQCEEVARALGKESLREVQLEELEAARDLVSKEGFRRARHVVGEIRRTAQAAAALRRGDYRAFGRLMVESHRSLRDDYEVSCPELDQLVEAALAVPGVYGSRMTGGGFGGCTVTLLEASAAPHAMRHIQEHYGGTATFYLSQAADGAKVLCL
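Reactions with and without enzyme served as controls. GALK at 5 nM phosphorylates 100 uM galactose using 35 uM ATP (HEPES pH 8.0, Mg2+) for 1 h at RT, with luminescence read 10 min after adding Kinase-Glo Plus.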
TSG101-PTAP inh = blocks PTAP binding to human TSG101, validation | Q99816 | Fluorescence polarization, FITC-PTAP peptide/Tsg101, 20 min | AID 1347069 | Potency, µM (titrated, usually from 115 µM), most hits filed as inhibitors | 44,000 tested, under 10 active; further: potency means the concentration at half of the fitted maximal effect; 0% is about no effect
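Compounds pinned into 10 uM Tsg101 binding domain, then 50 nM FITC-PTAP peptide added in pH 7.5 HEPES buffer; FP read after 20 min, room temperature. Total S+P intensity flags fluorescent compounds; active cut-off <25 µM, efficacy <60%.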
GPR32 ag = activates human resolvin D1 receptor GPR32; O75388; CHO-K1 GPR32 beta-arrestin PathHunter luminescence, 90 min; zero percent set by DMSO-only wells; activation, % at 76.9 µM; actives 2.5% (n = 48,000);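 active means activation of at least 60% and not above a set upper limit, about 1 call in 100 departs from these limits; inconclusive means activation of 40% to 60%, or above that upper limit; inactive means activation under 40%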; further: 0% is about no effect
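GPR32 activation in stably transfected CHO-K1 cells, detected as beta-arrestin recruitment by enzyme-fragment complementation. Compound exposure: 90 min, 37 °C.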
Starred values were filed as active, the others as inactive; ! = not confirmed by another sample. In the library only some 2.5% were active in any assay of this set; here they are far more common. Unless noted, the call rests on the fitted dose curve; in most records, active means well fitted curve in the direction sought with a large enough effect; inconclusive means small, poorly fitted or top-dose-only effect, or another doubt; inactive means no such curve, though single readings can be large; an effect the other way counts as inactive or inconclusive.

CNC[C@H](O)[C@@H](O)[C@H](O)[C@H](O)CO was read as GPR32 ag -7.
`CC(C)c1ccc(NC(=O)C2CCCN(S(=O)(=O)c3cccc4nonc34)C2)cc1` (stereo not given) gave B2AR arrestin ag inactive, GALK inh -9%, TSG101-PTAP inh inactive and GPR32 ag 17.
Screening CCc1cccc(C)c1Nc1c(-c2ccc(N(C)C)cc2)nc2cnccn12 returned B2AR arrestin ag inactive, GALK inh -7%, TSG101-PTAP inh inactive and GPR32 ag 93*.
Cc1ccc(CCNC(=O)CN(c2ccc(C)cc2)S(=O)(=O)N(C)C)cc1 was read as B2AR arrestin ag inactive, GALK inh 10%, TSG101-PTAP inh inactive and GPR32 ag 26.
`Cc1sccc1Br` gave GPR32 ag -7.
CN(C)CCNC(=O)C1CCN(Cc2cc3ccccc3n2Cc2ccccc2)CC1 was read as B2AR arrestin ag inactive, GALK inh -1%, TSG101-PTAP inh inactive and GPR32 ag 64*.
O=C1Cc2cc(Cl)ccc2N1 was read as GPR32 ag -44.
For CCn1ccc2c(OCC(=O)NCc3ccccc3)cccc2c1=O the results were B2AR arrestin ag inactive, GALK inh -3%, TSG101-PTAP inh inactive and GPR32 ag 22.
Screening Clc1ccc(-c2noc3ncnc(NC4CCCCC4)c23)cc1 returned B2AR arrestin ag inactive, GALK inh -2%, TSG101-PTAP inh inactive and GPR32 ag 29.
For O=C(O)C(=O)Nc1cccc(-c2nn[nH]n2)c1 the results were GPR32 ag -39.
`COc1ccc(Cl)cc1NC(=O)Cn1c(=O)oc2cc(S(=O)(=O)N3CCCCCC3)ccc21` gave B2AR arrestin ag inactive, GALK inh -3%, TSG101-PTAP inh inactive and GPR32 ag 7.
Screening Cc1ccc(S(=O)(=O)N2CCC(n3c(C)nc4cccnc43)CC2)c(C)c1 returned B2AR arrestin ag inactive, GALK inh 0%, TSG101-PTAP inh inactive and GPR32 ag inconclusive.
For Oc1ccc(Cl)cc1Cc1cc(Cl)ccc1O the results were GPR32 ag 69*.
`COc1ccc(-n2ccnc(NCc3ccc(Cl)cc3)c2=O)cc1` gave B2AR arrestin ag inactive, GALK inh 3%, TSG101-PTAP inh inactive and GPR32 ag 60*.
`CCN(CCCNC(=O)c1cc2cc3ccc(OC)cc3nc2s1)c1ccccc1` gave B2AR arrestin ag inactive, GALK inh -5%, TSG101-PTAP inh inactive and GPR32 ag 96*.
CCc1ccc(NC(=O)Cn2nnc(C(=O)Nc3cc(C)ccc3OC)c2N)cc1 was read as B2AR arrestin ag inactive, GALK inh 2%, TSG101-PTAP inh inactive and GPR32 ag 74*.
Cc1ccc(C)c(Nc2nn3c(=O)c4cc5c(cc4nc3s2)OCO5)c1 was read as B2AR arrestin ag inactive, GALK inh 5%, TSG101-PTAP inh inactive and GPR32 ag 63*.
For O=C(CC(c1cccs1)N1Cc2ccccc2C1=O)Nc1cccc(F)c1 (stereo not given) the results were B2AR arrestin ag inactive, GALK inh 0%, TSG101-PTAP inh inactive and GPR32 ag 61*.
Screening Cc1ccc(S(=O)(=O)Nc2nc3n(n2)C(c2ccc(Cl)cc2)C=C(c2ccccc2)N3)cc1 (stereo not given) returned B2AR arrestin ag inactive, GALK inh 4%, TSG101-PTAP inh inactive and GPR32 ag 89*.
COc1ccc(Nc2c3c(nc4ccc(NC(=O)c5cc(Cl)ccc5OC)cc24)CCCC3)cc1OC was read as B2AR arrestin ag inactive, GALK inh 5%, TSG101-PTAP inh inactive and GPR32 ag 61*.
For CCCCN1CC(c2nc3ccccc3n2CCCCOc2cc(C)cc(C)c2)CC1=O (stereo not given) the results were B2AR arrestin ag inactive, GALK inh -11%, TSG101-PTAP inh inactive and GPR32 ag 7.
Cc1[nH]c(=O)[nH]c(=O)c1S(=O)(=O)N1CCN(c2cccc(Cl)c2)CC1 was read as B2AR arrestin ag inactive, GALK inh 1%, TSG101-PTAP inh inactive and GPR32 ag 9.
`COc1cccc(NC(=O)CSc2nc3ccc(NC(=O)c4ccco4)cc3s2)c1` gave B2AR arrestin ag inactive, GALK inh 3%, TSG101-PTAP inh inactive and GPR32 ag inconclusive.
For CC(=O)N1CCOc2cc(S(=O)(=O)NCc3ccc(C)cc3)c(C)cc21 the results were B2AR arrestin ag inactive, GALK inh 3%, TSG101-PTAP inh inactive and GPR32 ag -9.
CN(C)c1ccc(-c2nc(-c3ccccn3)no2)cc1[N+](=O)[O-] was read as B2AR arrestin ag inactive, GALK inh -9%, TSG101-PTAP inh inactive and GPR32 ag 76*.
CC(C)C1C(=O)Nc2ccc(S(=O)(=O)NCCc3ccc(Cl)cc3)cc21 (stereo not given) was read as B2AR arrestin ag inactive, GALK inh 2%, TSG101-PTAP inh inactive and GPR32 ag 87*.
CCCN1CCCc2cc(CN(CCCN3CCOCC3)C(=O)Nc3ccc(CC)cc3)ccc21 was read as B2AR arrestin ag inactive, GALK inh 1%, TSG101-PTAP inh inactive and GPR32 ag 61*.
For Cc1ccc(CN2C(=O)C(O)(c3c(C)[nH]c4ccccc34)c3ccccc32)cc1 (stereo not given) the results were B2AR arrestin ag inactive, GALK inh -4%, TSG101-PTAP inh inactive and GPR32 ag 70*.
`O=C(CN1CCN(Cc2ccccc2Cl)C1=O)NCCc1ccc(Cl)cc1` gave B2AR arrestin ag inactive, GALK inh 3%, TSG101-PTAP inh inactive and GPR32 ag 71*.
For O=C(/C=C/c1ccc(O)c(O)c1)O[C@@H]1C[C@@](OC(=O)/C=C/c2ccc(O)c(O)c2)(C(=O)O)C[C@@H](O)[C@@H]1O the results were GPR32 ag 16.
Cc1ccccc1NC(=O)CSc1nc2ccc(NC(=O)CCc3ccccc3)cc2s1 was read as B2AR arrestin ag inactive, GALK inh 0%, TSG101-PTAP inh inactive and GPR32 ag 4.
O=C1CC2(CCCC2)CC(=O)N1 was read as GPR32 ag 65*.
CCN1CCN(CCCNC(=O)Cn2nc(C)n3c(cc4cc(C)ccc43)c2=O)CC1 was read as B2AR arrestin ag inactive, GALK inh 6%, TSG101-PTAP inh inactive and GPR32 ag -10.
For Cc1ccc(NS(=O)(=O)c2ccc(-n3cccn3)cc2)c(Br)c1 the results were B2AR arrestin ag inactive, GALK inh -5%, TSG101-PTAP inh inactive and GPR32 ag 72*.
`COc1ccc(NC(=O)C2CCCN(S(=O)(=O)c3cccs3)C2)cc1` (stereo not given) gave B2AR arrestin ag inactive, GALK inh -12%, TSG101-PTAP inh inactive and GPR32 ag 8.
Screening COc1cc(OC)c(NS(=O)(=O)c2c(C(=O)N3CCCCCC3)c(C)n(C)c2C)cc1Cl returned B2AR arrestin ag inactive, GALK inh 0%, TSG101-PTAP inh inactive and GPR32 ag -6.
`CCNC(=O)[C@@H]1CCCN1C(=O)[C@H](CCCN=C(N)N)NC(=O)[C@H](CC(C)C)NC(=O)CNC(=O)[C@H](Cc1ccc(O)cc1)NC(=O)[C@H](CO)NC(=O)[C@H](Cc1c[nH]c2ccccc12)NC(=O)[C@H](Cc1cnc[nH]1)NC(=O)[C@@H]1CCC(=O)N1` gave GPR32 ag 2.
